# Compound activity as filed in PubChem BioAssay.
# Most compounds without a hit are left out; they make up all but 1.4% or so of the library.
# Wee1 stabilizer: Wee1 degradation inhibitors, primary screen, cell-based, HeLa, Wee1K328M-luciferase, luminescence; actives 1.2% (n = 220,000); AID 1321, 2008; HeLa Luc-Wee1K328M stability; 100% = proteasome inhibitor MG132 effect; Wee1-like protein kinase (Homo sapiens), P30291; reporter increase, % at 5 µM;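 active = activation above the mean of all tested compounds plus 3 SD, set per screening run, cut at about 8.8% in these data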;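 note: cells exposed to compound for 20 h before luminescence read; 0% = DMSO alone and 100% = MG132 at 30 µM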
# Bcl-B Bim block: inhibitors of Bim-Bcl-B binding, primary screen, biochemical, multiplexed, human Bcl-2 family; inhibition, % at 10 µM; Bcl-2-like protein 10 (Homo sapiens), Q9HD36; bead-based flow cytometry, Bim peptide-Bcl-B binding; actives 0.073% (n = 190,000);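 note: 0% = tracer peptide without compound and 100% = reference inhibitor peptide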
# Bim-Bcl-2: inhibitors of Bim-Bcl-2 binding, primary screen, biochemical, multiplexed, human Bcl-2 family; Bead-based flow cytometry, Bim peptide-Bcl-2 binding; inhibition, % at 10 µM; actives 0.06% (n = 190,000); AID 950, 2007; in the data active = inhibition above about 40%;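 note: 0% = no compound wells with probe peptide and 100% = reference peptide inhibitor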
# Target sequence (P10415 whole entry, looked up): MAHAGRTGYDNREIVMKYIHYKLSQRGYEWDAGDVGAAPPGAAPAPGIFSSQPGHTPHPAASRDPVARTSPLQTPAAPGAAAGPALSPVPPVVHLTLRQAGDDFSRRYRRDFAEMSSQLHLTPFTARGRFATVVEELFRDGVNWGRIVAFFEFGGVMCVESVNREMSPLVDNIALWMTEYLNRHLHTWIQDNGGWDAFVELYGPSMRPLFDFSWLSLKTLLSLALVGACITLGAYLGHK
# Bim-Bcl-W: inhibitors of Bim binding to Bcl-W, primary screen, biochemical, multiplexed, bead-based flow cytometry. AID 952, 2007. inhibition, % at 10 µM. Bcl-2-like protein 2 (Homo sapiens), Q92843. Bim peptide-Bcl-W binding. actives 0.02% (n = 190,000);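 note: 0% = bound tracer without compound and 100% = peptide blocker; higher means less fluorescent Bim peptide bound to Bcl-W beads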
# Bcl-XL Bim block: inhibitors of Bim-Bcl-XL binding, primary screen, biochemical, multiplexed, bead flow cytometry, human Bcl-XL; Bcl-2-like protein 1 (Homo sapiens), Q07817; Bim peptide-Bcl-XL binding, fluorescence; inhibition, % at 10 µM; actives 0.04% (n = 190,000); AID 1007, 2008
# Bfl-1 Bim block: inhibitors of Bim binding to Bfl-1, primary screen, biochemical, multiplexed, bead-based flow cytometry; actives 0.12% (n = 190,000); inhibition, % at 10 µM; AID 1008, 2008; Bim-Bfl-1 binding inhibition;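 note: 0% = wells without compound plus tracer and 100% = blocker peptide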
# Target sequence (Q16548 whole entry, looked up): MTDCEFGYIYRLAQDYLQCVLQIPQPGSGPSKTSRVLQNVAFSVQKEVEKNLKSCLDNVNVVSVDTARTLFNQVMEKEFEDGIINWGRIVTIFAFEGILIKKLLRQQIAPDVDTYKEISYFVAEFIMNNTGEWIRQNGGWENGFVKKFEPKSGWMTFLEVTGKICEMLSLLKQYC
# Wee1 stab conf: Wee1 degradation inhibitors, confirmation, cell-based, HeLa, Wee1K328M-luciferase, luminescence, triplicate; actives 4% (n = 1,100); shares compounds with Wee1 stabilizer; activation, % at 5 µM; HeLa Luc-Wee1K328M degradation; vehicle 0%, proteasome-blocked wells 100%; AID 1410, 2008; in the data active = activation above about 8.9%
# * hit, by the source's call; · = no result shown. Cut-off read from the data, not from the text of the source, unless noted: active = inhibition above about 40%.
SMILES,Wee1 stabilizer,Bcl-B Bim block,Bim-Bcl-2,Bim-Bcl-W,Bcl-XL Bim block,Bfl-1 Bim block,Wee1 stab conf
CCN(CC)CCCN(Cc1cc2cc3c(cc2[nH]c1=O)OCO3)C(=O)Nc1ccccc1OC,-1,0,-2,1,-1,0,·
Cc1ccc2c3c(c(SCC(=O)Nc4nonc4C)nc2c1)CCCC3,13*,-4,-5,0,-2,-2,2
O=C(NCc1ccc2c(c1)OCO2)c1ccc2c(c1)OCO2,16*,·,·,·,·,·,-4
C/C(=N\NC(=O)c1csc(C)c1C)c1ccc(Cl)s1,12*,-4,-7,3,-4,-9,2
Cc1cc(C(=O)OCC(=O)Nc2cccc(S(=O)(=O)N(C)C)c2)c(C)o1,1,·,·,·,·,·,·
COc1ccc(-c2nc3cc([N+](=O)[O-])ccc3o2)cc1,14*,-4,-2,-3,-2,-10,1
O=S1(=O)Cc2cc3ccccc3cc2C1,-1,-3,-2,0,-3,-10,·
C=CCn1c(SCC(=O)Nc2cc(C)ccc2OC)nnc1-c1ccco1,15*,-3,-3,2,0,-4,3
COc1ccc(C(C(=O)Nc2ccc(C(C)C)cc2)N(Cc2ccco2)C(=O)CC2NC(=O)NC2=O)cc1 (stereo not drawn),16*,-1,0,1,0,0,4
Cn1c(=O)oc2cc(S(=O)(=O)N3CCOCC3)ccc21,0,-2,0,-2,-4,-2,·
CC(C)(C)c1ccc(OCCCC(=O)N2CCOCC2)cc1,3,0,-5,0,-1,-5,·
COc1ccc(/C=C/CN2CCCC(CCC(=O)NCc3ccc(F)c(F)c3)C2)cc1 (stereo not drawn),-4,-3,-1,-1,1,-5,·
CCOc1cc(S(=O)(=O)Nc2ccc(Cl)cn2)ccc1F,0,-6,-5,0,-10,-12,·
CCO[C@H]1OC(C(N)=O)=C[C@@H](c2coc3ccccc3c2=O)[C@@H]1CCCO,9.2*,5,-3,-2,3,5,·
Cc1ccc(/C=C/C(=O)NCCCc2ccccc2)cc1,19*,9,18,10,17,18,-1
Cc1cc(C)c2c(N=NN(C)C)[nH]nc2n1,13*,-9,-12,-2,-7,-12,-1
O=C(CNC(=O)c1cccc(F)c1)OCC(=O)N1CCCCC1,15*,4,5,0,-1,5,0
Cc1ccsc1/C=C1/CN(C)Cc2c1nc1ccccc1c2C(=O)O,11*,·,·,·,·,·,-1
CCCN(CC(=O)Nc1cc(Cl)cc(Cl)c1)CC(=O)Nc1ccc(F)c(F)c1F,0,-11,-6,-8,-10,-17,·
CC(C)CC(NC(=O)OC(C)(C)C)c1cn([C@@H](Cc2ccc(O)cc2)C(=O)N2CCN(C(=O)OC(C)(C)C)CC2)nn1 (stereo partly drawn),3,1,-1,-2,0,0,·
COc1ccc(CNc2nc(NCc3ccc(OC)cc3)n(C(=O)c3ccccc3[N+](=O)[O-])n2)cc1,-2,-3,0,-2,-1,1,·
CCOc1ccc(Cn2ccnc2)cc1[N+](=O)[O-],16*,1,-2,-3,0,-3,0
O=C(c1ccc(Cl)cc1)c1c[nH]c(C(=O)NNc2ccccc2)c1,3,-3,-2,2,-2,-3,·
Cc1cc(C)n(C(=O)c2ccc(C)c(S(=O)(=O)N3CCCCC3)c2)n1,24*,-3,-4,0,-2,-5,-1
CCc1nc2ccccc2n1CC1CC1(Cl)Cl (stereo not drawn),-2,2,-1,4,2,-1,·
O=C(c1ncc[nH]1)c1ccco1,-1,-1,-3,-1,0,0,·
O=C(NCCSc1ccccc1)c1ccc(CN2CCOCC2)cc1,15*,·,·,·,·,·,6
